# NALP1 yeast inh: NALP1 inflammasome inhibitors in reconstituted yeast, colorimetric, S. cerevisiae, triplicate retest. S. cerevisiae NALP1/ASC/caspase-1 growth, X-gal OD620, 72 h. inhibition, % at 10 µM. 280,000 compounds, 0.61% hits; in the data active means inhibition mostly above about 24%, no sharp cut-off; inactive means mostly below about 32%
# NLRP3 yeast inh: NALP3 inflammasome inhibitors in reconstituted yeast, primary screen, luminescence, uHTS | inhibition, % at 10 µM | Yeast reconstituted NLRP3/ASC/caspase-1, beta-gal luminescence, 24 h | 330,000 compounds, 0.39% hits;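 active means inhibition of 50% or more; inactive means inhibition below 50%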;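 further: plate controls were induced DMSO wells for no effect and uninduced yeast grown without galactose for full effect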
# PolyA inh: polyadenylation inhibitors in yeast reporter cells, primary screen, luminescence, S. cerevisiae | S. cerevisiae SKY197-pL101 polyadenylation reporter, beta-gal luminescence; efflux-impaired pdr1/pdr3 knockout yeast; score 100 = 6 SD above DMSO | activity score, % at 12 µM | 300,000 compounds, 0.02% hits | AID 1875, 2009;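 active means lowest replicate activity score at least 50, where 100 means six control SD above control mean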;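 further: yeast exposed to compound for 9 h at 30 °C; higher score means more reporter readthrough which indicates perturbed polyadenylation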
# SUMO Mot1 rescue: yeast Mot1-301 growth rescue at high temperature, primary screen, SUMOylation pathway inhibitor project, S. cerevisiae, ATP luminescence, 38.5C; S. cerevisiae Mot1-301 growth rescue; percent above DMSO median, 100 means doubled; growth rescue, % at 18.8 µM; 320,000 compounds, 1% hits;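 active means every valid replicate shows activation above 250% relative to neutral control wells; inactive means the rest, any valid replicate at or below 250%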;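 further: OY570 slx delta 5 strain wells were the positive control but not used for scaling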
# Yeast Mot1 SUMO: growth restoration of Mot1-301 yeast on galactose, dose response, SUMO pathway inhibitor project, whole organism, S. cerevisiae, ATP luminescence, cherry-picked samples. shares compounds with SUMO Mot1 rescue. S. cerevisiae Mot1-301 galactose growth, 24 h; -100 = growth of slx-deleted rescue strain. growth activity, percent, % at 42 µM. 2,300 tested, under 10 active. AID 493004, 2010;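 active means Signal drops as the depositor expects, and the fitted half-maximal dose is no more than ten times the top valid tested dose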;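 further: more negative values mean stronger growth rescue toward the control strain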
# An asterisk follows results filed as active; x = no result shown; + = active, no number. This is a sample that favours compounds with a hit; in the whole collection about 1.8% have one here.
SMILES,NALP1 yeast inh,NLRP3 yeast inh,PolyA inh,SUMO Mot1 rescue,Yeast Mot1 SUMO
Cc1ccc(CC(=O)O/N=C(\N)c2cccc([N+](=O)[O-])c2)cc1,19.7,6.6,-6.2,448.1*,0.2
COC(=O)C1=C(C(=O)c2ccc(C)cc2)C(c2ccc(O)c(OC)c2)n2nnnc2N1 (stereo unspecified),-2.8,6.5,-7.0,22.8,x
Oc1ccccc1-c1cc(C(F)(F)C(F)F)[nH]n1,6.7,12.6,-3.9,871.6*,0.6
C/C(=N/Nc1ccc(F)cc1)c1ccc(Cl)s1,13.7,9.7,-5.5,384.4*,0.0
COc1ccc(CCC(=O)Nc2ccc3c(c2)OCO3)cc1,-9.0,12.9,-8.3,563.4*,-0.5
COc1ccc2[nH]c(C(=O)N/N=C/c3ccccc3OC)cc2c1,11.2,20.7,21.3,502.9*,0.5
Cn1cnc2cc(NC(=O)c3ccc(Cl)cc3)ccc21,5.0,14.1,14.6,6.7,x
COc1ccc(C(=O)O)cc1S(=O)(=O)NCCN(C)C,-2.1,-9.6,-5.0,824.4*,0.1
CCN(CC)c1ccc(/C=N/NC(=O)Cc2cccs2)c(O)c1,24.2,x,-11.3,-14.4,x
Cc1nnsc1C(=O)N1CCC(CO)(Cc2ccccc2Cl)CC1,-43.8,-8.5,-10.1,+,0.8
BrC(=C\c1ccccc1)/C=N/Nc1nc(N2CCOCC2)nc(N2CCOCC2)n1,11.1,17.3,28.1,-24.9,x
CN(CC(=O)NCc1cccs1)S(=O)(=O)c1cccc2nsnc12,23.2,6.8,3.3,435.9*,0.0
CSc1ncc2ncn(C3OC(CO)C(O)C3O)c2n1 (stereo unspecified),-6.0,-15.1,13.5,+,0.5
CCC1(CC)NC(=O)N(CC(=O)N2N=C(c3ccc(Cl)cc3)CC2c2ccco2)C1=O (stereo unspecified),-1.9,10.9,22.4,580.8*,0.5
O=C(CSc1nnnn1C1CC2CCC1C2)Nc1ccnc2ccccc12 (stereo unspecified),7.5,36.3,x,775.2*,-0.4
Cc1ccc(NS(=O)(=O)c2cc(C(=O)Nc3cccc([N+](=O)[O-])c3)ccc2C)cc1,6.8,13.6,9.8,476.0*,0.7
CN1C(=O)C(O)(CC(=O)c2ccccc2O)c2cc(Br)ccc21 (stereo unspecified),35.2,-0.5,-19.7,-9.3,0.2
CC1CCCCC1N=CC1=C(O)CC(C)(C)CC1=O (stereo unspecified),-0.1,0.6,5.2,385.3*,0.0
CCOc1ccc(NC(=O)C2CCCN(c3nc(C)cc(C)n3)C2)cc1 (stereo unspecified),9.8,0.0,23.2,9.2,x
O=C(NCc1ccccc1)c1cccc(S(=O)(=O)N2CCCCC2)c1,-5.9,7.7,0.2,0.6,x
CC(C)CNc1nc(S(=O)(=O)c2ccccc2)c(Cl)s1,-4.0,-10.5,-11.2,-10.6,x
Nc1nc(Cl)nc2c1ncn2[C@@H]1O[C@H](CO)[C@@H](O)[C@H]1O,11.3,-6.6,-14.5,-4.8,x
O=C(OCC(=O)N1CCN(Cc2ccccc2)CC1)c1ccc(Cl)cc1,0.0,11.0,-9.9,449.6*,0.7
N#CCSc1nc2c(c(C3CC=CCC3)c1C#N)CCC2 (stereo unspecified),39.7,28.8,-52.4,+,0.9
CCC(=O)N1c2ccc(S(=O)(=O)N3CCN(c4ccc([N+](=O)[O-])cc4)CC3)cc2CC1C (stereo unspecified),-22.6,4.9,-23.3,456.4*,-0.5
SMILES,NALP1 yeast inh,NLRP3 yeast inh,PolyA inh,SUMO Mot1 rescue,Yeast Mot1 SUMO
CCOc1ccc(-c2nnc(SCC(=O)N3CCCC3)o2)cc1,11.8,-3.0,-2.0,713.5*,0.7
N=c1n(CCCOc2ccc(Br)cc2)c2ccccc2n1CC(N)=O,17.4,2.5,2.9,363.0*,-0.2
Cc1cc(Cl)ccc1Oc1nccc(N(C)C)c1C#N,6.6,27.6,3.5,13.7,x
O=C(Oc1cc(=O)oc2ccccc12)c1ccccc1,17.1,16.4,-12.6,16.3,x
Cc1ccc(N(C(=O)CCl)C(C(=O)NC2CCCCC2)c2cccnc2)cc1C (stereo unspecified),12.0,x,-25.4,369.0*,0.2
COc1ccc(OC)c(NC(=O)C2CCN(c3ncccn3)CC2)c1,20.5,-5.1,x,-16.7,x
CSCCC(NC(=O)c1ccco1)C(=O)N1CCN(Cc2ccccc2)CC1 (stereo unspecified),x,12.1,30.8,425.8*,0.5
COc1ccc(C(=O)c2coc3ccc(OC(C)=O)cc23)cc1,15.2,44.4,-12.0,-6.3,x
O=C(O)c1cc(S(=O)(=O)Nc2ccc(OCc3ccccc3)cc2)ccc1Br,4.9,13.6,-9.6,414.1*,1.2
CC(=O)N1c2ccc([N+](=O)[O-])cc2NC(=O)CC1C (stereo unspecified),26.6,24.9,9.4,600.2*,-0.5
OCC[C@@H]1C[C@@H](O)[C@H](O)[C@]2(CCCc3ccccc3O2)O1,-8.0,6.6,-4.5,-4.3,x
COc1ccc(-c2cc(CS(=O)(=O)c3ccccc3)on2)cc1,4.7,13.5,-10.2,-2.9,x
O=C(NC(=S)N1CCCC1)c1cccc([N+](=O)[O-])c1,0.3,18.8,4.9,-16.5,x
O=C(c1ccc(Br)cc1)N1CCN(c2ncccn2)CC1,x,1.1,-8.1,-12.7,x
CCSc1nc2c([nH]c3ccccc32)c(=O)n1C,8.0,29.6,-19.7,-20.5,x
Cc1cc2c(C)ccc(C)c2nc1SCC(=O)c1cccs1,34.2,19.9,-12.1,591.2*,-0.5
CN1CCCN(Cc2ccc(Cl)cc2Cl)CC1,9.8,0.7,14.3,21.8,x
CC(C)C(=O)OCC(=O)NCc1ccccc1Cl,-9.9,9.3,9.4,4.9,x
CCOc1ccc(CCN2CN(C3CCCCC3)CNC2=S)cc1OCC,-16.0,14.6,-24.6,431.4*,0.6
CCCc1ccc(C(C)NC(=S)NC2CCCCC2)cc1 (stereo unspecified),-3.9,27.0,-18.1,-31.2,x
COc1ccccc1NC(=O)Nc1cnccn1,11.9,5.0,0.6,16.8,x
COc1cccc2cc(C(=O)NCc3ccco3)c(=O)oc12,31.0,14.3,14.1,-6.9,x
COc1ccc(OC)c(CNC(=O)C2CCN(S(=O)(=O)N3CCC(C)CC3)CC2)c1,-6.1,6.6,-13.9,2.2,x
C[C@H]1O[C@H]1P(=O)(O)O,15.6,11.7,7.1,974.8*,0.8
Cc1ccc(SC[C@H](C)CN2CC[C@H](C)CCC2=O)cc1,10.5,19.7,-15.0,460.3*,0.0
COc1ccc(-c2csc(NC(=O)c3c(OC)cccc3OC)n2)cc1,13.1,17.5,-11.3,-0.5,x
